Data from the supplement of paper PMC13380429.

Test system: Vero E6 infected with SARS-CoV-2
Assay: inhibition of SARS-CoV-2 cytopathic effect; higher = more antiviral protection, active = above 15
Details: 48 h

Measured: inhibition of SARS-CoV-2 cytopathic effect

CCC(=O)O[C@]1(C(=O)CO)CC[C@H]2[C@@H]3CCC4=CC(=O)CC[C@]4(C)[C@H]3CC[C@@]21C
inactive: 1 nM 0.99% | 8.33 nM 0.06% | 100 nM -0.33% | 833.33 nM 1.21% | 10000 nM 2.45%

CCCCCOc1ccc(-c2cc(-c3ccc(C(=O)N[C@H]4C[C@@H](O)[C@@H](O)NC(=O)[C@@H]5[C@@H](O)[C@@H](C)CN5C(=O)[C@H]([C@H](O)CC(N)=O)NC(=O)[C@H]([C@H](O)[C@@H](O)c5ccc(O)c(OS(=O)(=O)O)c5)NC(=O)[C@@H]5C[C@@H](O)CN5C(=O)[C@H]([C@@H](C)O)NC4=O)cc3)no2)cc1 [micafungin]
inactive: 1 nM -6.42% | 8.33 nM -5.65% | 100 nM -5.9% | 833.33 nM -3.13% | 10000 nM 4.81%

Cc1noc2c1-c1ccccc1C(c1ccc(Cl)cc1)=N[C@H]2CC(N)=O
inactive: 1 nM -3.02% | 8.33 nM 0.61% | 100 nM -3.13% | 833.33 nM 0.14% | 10000 nM -11.1%

Cc1c(C)c2c(c(C)c1O)CCC(C)(C)O2
inactive: 1 nM 0.77% | 8.33 nM -0.34% | 100 nM 2.33% | 833.33 nM 4.37% | 10000 nM -5.56%

CCOC(=O)c1ccccc1OC(N)=O [ethyl-2-(carbamoyloxy)benzoate]
inactive: 1 nM -8.28% | 8.33 nM -7.77% | 100 nM -4.5% | 833.33 nM -2.39% | 10000 nM -3.35%

C=CC[C@]1(O)CC[C@H]2[C@@H]3CCC4=CCCC[C@@H]4[C@H]3CC[C@@]21C [allylestrenol]
inactive: 1 nM -1.01% | 8.33 nM -2.16% | 100 nM 1.52% | 833.33 nM 1.07% | 10000 nM 1.75%

Clc1cccc(Nc2nnc(-c3ccccc3)c3ccccc23)c1
inactive: 1 nM 1.65% | 8.33 nM 2.3% | 100 nM 2.13% | 833.33 nM 1.98% | 10000 nM 2.92%

O=C(/C=C/c1ccc(O)c(O)c1)c1ccc(O)cc1O [butein]
inactive: 1 nM -0.13% | 8.33 nM 0.3% | 100 nM 1.11% | 833.33 nM 2.97% | 10000 nM 12.1%

C[C@]12CC[C@@H]3c4ccc(O)cc4CC[C@H]3[C@@H]1CC[C@@H]2OC(=O)CCC1CCCC1 [estradiol-cypionate]
inactive: 1 nM -1.71% | 8.33 nM -1.36% | 100 nM -3.51% | 833.33 nM 1.21% | 10000 nM 1.69%

CCOc1nc2cccc(C(=O)O)c2n1Cc1ccc(-c2ccccc2-c2nnn[nH]2)cc1 [candesartan]
inactive: 1 nM -1.63% | 8.33 nM -2.91% | 100 nM -3.25% | 833.33 nM -3.84% | 10000 nM -1.38%

OC[C@H]1O[C@@H](Oc2ccc(O)cc2)[C@H](O)[C@@H](O)[C@@H]1O [arbutin]
inactive: 1 nM -0.81% | 8.33 nM 0.67% | 100 nM 0.6% | 833.33 nM -2.34% | 10000 nM 0.83%

CS(=O)(=O)Nc1c(O)ccc2c1CCC[C@H]2C1=NCCN1
inactive: 1 nM 1.13% | 8.33 nM -1.43% | 100 nM -1.29% | 833.33 nM 0.49% | 10000 nM -3.82%

O=C(O)CCCN1CCC(O[C@@H](c2ccc(Cl)cc2)c2ccccn2)CC1 [bepotastine]
inactive: 1 nM -0.92% | 8.33 nM 2.31% | 100 nM 0.31% | 833.33 nM 2.01% | 10000 nM -0.07%

CN1CC[C@H](c2c(O)cc(O)c3c(=O)cc(-c4ccccc4Cl)oc23)[C@H](O)C1 [alvocidib]
inactive: 1 nM 2.38% | 8.33 nM 1.53% | 100 nM 7.55% | 833.33 nM -19.4% | 10000 nM -9.43%

CN1[C@H]2C[C@H](OC(=O)[C@H](CO)c3ccccc3)C[C@@H]1[C@@H](O)C2 [anisodamine]
inactive: 1 nM 1.04% | 8.33 nM 2.56% | 100 nM 3.99% | 833.33 nM 5.76% | 10000 nM 3.66%

O=C1O[C@H]([C@@H](O)CO)C(O)=C1O
inactive: 1 nM -3.29% | 8.33 nM -0.03% | 100 nM -1.22% | 833.33 nM -0.21% | 10000 nM -1.51%

CC[N+](CC)(CCNC(=O)C(=O)NCC[N+](CC)(CC)Cc1ccccc1Cl)Cc1ccccc1Cl [ambenonium]
inactive: 1 nM 0.39% | 8.33 nM -2.16% | 100 nM -1.45% | 833.33 nM 0.75% | 10000 nM 0.34%

CCN(CC)CC(=O)Nc1c(C)cccc1C [lidocaine]
inactive: 1 nM 0.85% | 8.33 nM 1.24% | 100 nM 0.45% | 833.33 nM 1.31% | 10000 nM -0.93%

CC(C)(C)c1cc(C=C(C#N)C#N)cc(Br)c1O
inactive: 1 nM 0.94% | 8.33 nM -0.19% | 100 nM 0.29% | 833.33 nM -1.48% | 10000 nM 4.93%

CC[C@]1(O)C[C@@H]2CN(CCc3c([nH]c4ccccc34)[C@@](C(=O)OC)(c3cc4c(cc3OC)N(C)[C@H]3[C@@](O)(C(N)=O)[C@H](O)[C@]5(CC)C=CCN6CC[C@]43[C@@H]65)C2)C1 [vindesine]
inactive: 1 nM 0.4% | 8.33 nM 0.16% | 100 nM -1.63% | 833.33 nM 0.62% | 10000 nM -2.18%

CC1(C)N=C(N)N=C(N)N1OCCCOc1cc(Cl)c(Cl)cc1Cl
inactive: 1 nM -1.05% | 8.33 nM 0.38% | 100 nM 0.21% | 833.33 nM 0.74% | 10000 nM -2.49%

O=C(c1ccc(Cl)o1)N1CC2CNCC2C1 (stereo not given)
inactive: 1 nM -0.08% | 8.33 nM 1.51% | 100 nM 2.2% | 833.33 nM 1.83% | 10000 nM 0.93%

Oc1cc(Cl)ccc1Oc1ccc(Cl)cc1Cl [triclosan]
inactive: 1 nM -1.92% | 8.33 nM -0.14% | 100 nM 1.39% | 833.33 nM -0.77% | 10000 nM 7.81%

O=[N+]([O-])/C=C/c1ccc2c(c1)OCO2 [3,4-methylenedioxy-beta-nitrostyrene]
inactive: 1 nM -1.15% | 8.33 nM 0.64% | 100 nM -1.64% | 833.33 nM -3.16% | 10000 nM 7.29%

CCOc1cc2ncc(C#N)c(Nc3ccc(OCc4ccccn4)c(Cl)c3)c2cc1NC(=O)/C=C/CN(C)C [neratinib]
inactive: 1 nM 0.12% | 8.33 nM -2.36% | 100 nM -7.88% | 833.33 nM -0.85% | 10000 nM -8.5%

CCCCC1(COC(=O)CCC(=O)O)C(=O)N(c2ccccc2)N(c2ccccc2)C1=O [suxibuzone]
inactive: 1 nM -0.21% | 8.33 nM -4.18% | 100 nM -2.21% | 833.33 nM -3.64% | 10000 nM 0.42%

CN[C@@H](C)C(=O)N[C@H]1CCCC[C@H]2CC[C@@H](C(=O)N[C@@H](c3ccccc3)c3cn(CCCCc4ccc(CCCCn5cc([C@@H](NC(=O)[C@@H]6CC[C@@H]7CCCC[C@H](NC(=O)[C@H](C)NC)C(=O)N76)c6ccccc6)nn5)cc4)nn3)N2C1=O
inactive: 1 nM -2.38% | 8.33 nM -0.21% | 100 nM -2.09% | 833.33 nM -4.99% | 10000 nM -13.1%

C1=Cc2cccc(OCC3CNCCO3)c2C1 (stereo not given) [indeloxazine]
inactive: 1 nM 1.29% | 8.33 nM 2.5% | 100 nM 1.2% | 833.33 nM 0.43% | 10000 nM -0.62%

COc1cc(C[C@@H](CO)[C@H](CO)Cc2ccc(O)c(OC)c2)ccc1O [secoisolariciresinol-(-)]
inactive: 1 nM 1.65% | 8.33 nM 5.68% | 100 nM 0.9% | 833.33 nM 0.53% | 10000 nM -4.27%

CN1[C@@H]2CC[C@H]1C[C@@H](OC(=O)c1cc(Cl)cc(Cl)c1)C2 [bemesetron]
inactive: 1 nM -0.2% | 8.33 nM 0.56% | 100 nM 0.85% | 833.33 nM 0.1% | 10000 nM 2.26%

COC(=O)[C@H](CC(C)C)NC(=O)c1ccc(NC[C@@H](N)CS)cc1-c1cccc2ccccc12
inactive: 1 nM -1.19% | 8.33 nM 4.63% | 100 nM -0.9% | 833.33 nM -1.25% | 10000 nM -4.69%

COC(=O)N[C@@H](C)CNc1nccc(-c2cn(C(C)C)nc2-c2cc(Cl)cc(NS(C)(=O)=O)c2F)n1 [Encorafenib (LGX818)]
inactive: 1 nM 0.31% | 8.33 nM 0.31% | 100 nM 2.88% | 833.33 nM 6.46% | 10000 nM -1.13%

CN(C)CCc1c[nH]c2ccc(CS(=O)(=O)N3CCCC3)cc12 [almotriptan]
inactive: 1 nM -0.13% | 8.33 nM 1.33% | 100 nM -0.24% | 833.33 nM 0.04% | 10000 nM -2.87%

Cc1c(C)c2c(c(C)c1O)CCC(C)(COc1ccc(CC3SC(=O)NC3=O)cc1)O2 (stereo not given) [troglitazone]
inactive: 1 nM 1.07% | 8.33 nM 1.5% | 100 nM 1.01% | 833.33 nM 2.48% | 10000 nM 5.84%

NCCS(=O)(=O)O [taurine]
inactive: 1 nM -2.1% | 8.33 nM -0.91% | 100 nM -1.56% | 833.33 nM 0.1% | 10000 nM -0.28%

C=CC(=O)Nc1cc(Nc2nccc(-c3cn(C)c4ccccc34)n2)c(OC)cc1N(C)CCN(C)C [osimertinib]
inactive: 1 nM 1.08% | 8.33 nM 0.08% | 100 nM -5.65% | 833.33 nM -10.8% | 10000 nM -16.5%

O=NO [sodium-nitrite]
inactive: 1 nM 1.28% | 8.33 nM -0.03% | 100 nM 3.46% | 833.33 nM 3.43% | 10000 nM 0.91%
